Source: PubChem BioAssay (EPA / NIEHS)
The source made the active and inactive calls. Rule for the calls: active = hit-call score of the fitted dose curve at least 0.9, where 1 is the maximum; inactive = score below 0.9.

Experiments:
Conditions in all cases: mRNA level, 48 h; actives raise or lower the signal
[1] = read-out: matrix metalloproteinase-10 (MMP10), MMP10 (gene 4319); experiment: LTEA_HepaRG_MMP10: Life Technologies and Expression Analysis (LTEA) Assay for matrix metalloproteinase-10 (MMP10) using HepaRG (AID 2283517)
Outline: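 HepaRG, collagen I, ~100,000 cells/well; serum-free induction medium; 48 h exposure, duplicate, 8-pt half-log to 100 uM, 0.5% DMSO. Readout: TaqMan qRT-PCR, normalized to ACTB/GAPDH/POLR2A; bidirectional fit vs DMSO.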

MYC, MYC (gene 4609) = experiment: LTEA_HepaRG_MYC: Life Technologies and Expression Analysis (LTEA) Assay for MYC using HepaRG (AID 2283518)
Outline: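 MYC transcript changes, up or down relative to 0.5% DMSO, from TaqMan qRT-PCR normalized to three housekeeping genes. Human HepaRG cultures received chemicals for 48 h at eight half-log concentrations up to 100 uM, in duplicate.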

[2] = read-out: matrix metalloproteinase-3 (MMP3), MMP3 (gene 4314); experiment: LTEA_HepaRG_MMP3: Life Technologies and Expression Analysis (LTEA) Assay for matrix metalloproteinase-3 (MMP3) using HepaRG (AID 2283519)
Outline: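 Differentiated human HepaRG cells, plated 48 h on collagen I, were exposed in duplicate for 48 h in serum-free induction medium to eight half-log concentrations up to 100 uM in 0.5% DMSO. MMP3 mRNA was quantified by TaqMan qRT-PCR, normalised to ACTB, GAPDH and POLR2A.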

[3] = read-out: Paternally Expressed 10 (PEG10), PEG10 (gene 23089); experiment: LTEA_HepaRG_PEG10: Life Technologies and Expression Analysis (LTEA) Assay for Paternally Expressed 10 (PEG10) using HepaRG (AID 2283520)
Outline: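 HepaRG, 48 h post-plating → serum-free induction medium → 48 h chemical exposure (duplicate, 8-pt, max 100 uM, half-log, 0.5% DMSO) → lysis in RLT → TaqMan qRT-PCR for PEG10, ACTB/GAPDH/POLR2A normalisation.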

[4] = read-out: Nuclear factor NF-kappa-B p105 subunit (Homo sapiens) (UniProt P19838); experiment: LTEA_HepaRG_NFKB1: Life Technologies and Expression Analysis (LTEA) Assay for Nuclear Factor Kappa B Subunit 1 (NFKB1) using HepaRG (AID 2283521)
Outline: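 Differentiated human HepaRG cells in serum-free induction medium with 0.5% DMSO were exposed for 48 h to eight half-log concentrations, top 100 uM, in duplicate. NFKB1 mRNA measured by Fluidigm TaqMan qRT-PCR, normalised to ACTB, GAPDH and POLR2A; bidirectional fit versus DMSO.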

[5] = read-out: Protein phosphatase 2A (PPP2R4), PTPA (gene 5524); experiment: LTEA_HepaRG_PPP2R4: Life Technologies and Expression Analysis (LTEA) Assay for Protein phosphatase 2A (PPP2R4) using HepaRG (AID 2283522)
Outline: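 Readout is PPP2R4 transcript level by microfluidic qRT-PCR after 48 h chemical treatment of human HepaRG liver cells. Concentrations spanned 100 uM downward in half-log steps; gain or loss of signal was fitted relative to DMSO.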

[6] = read-out: Phosphatase and tensin (PTEN), PTEN (gene 5728); experiment: LTEA_HepaRG_PTEN: Life Technologies and Expression Analysis (LTEA) Assay for Phosphatase and tensin (PTEN) using HepaRG (AID 2283523)
Outline: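 Differentiated human HepaRG cells, plated 48 h then switched to serum-free induction medium, were exposed in duplicate for 48 h to eight half-log concentrations up to 100 uM in 0.5% DMSO. PTEN mRNA measured by TaqMan qRT-PCR, normalized to ACTB/GAPDH/POLR2A, bidirectional fit versus DMSO.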

[7] = read-out: solute carrier (SLC22A1), SLC22A1 (gene 6580); experiment: LTEA_HepaRG_SLC22A1: Life Technologies and Expression Analysis (LTEA) Assay for solute carrier (SLC22A1) using HepaRG (AID 2283524)
Outline: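 Human HepaRG cells were plated 48 h, switched to serum-free induction medium, then exposed in duplicate for 48 h to 8-point half-log series from 100 uM in 0.5% DMSO. SLC22A1 mRNA measured by qRT-PCR, normalized to ACTB/GAPDH/POLR2A, fitted bidirectionally versus DMSO.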

[8] = read-out: Pyruvate Dehydrogenase Kinase 4 (PDK4), PDK4 (gene 5166); experiment: LTEA_HepaRG_PDK4: Life Technologies and Expression Analysis (LTEA) Assay for Pyruvate Dehydrogenase Kinase 4 (PDK4) using HepaRG (AID 2283525)
Outline: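 Differentiated human HepaRG cells, pre-cultured 48 h, were exposed in duplicate for 48 h in serum-free induction medium to eight half-log concentrations up to 100 uM in 0.5% DMSO. PDK4 mRNA was quantified by qRT-PCR, normalized to ACTB, GAPDH and POLR2A, bidirectional fitting versus DMSO.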

[9] = read-out: NAD(P)H dehydrogenase [quinone] 1 (NQO1), NQO1 (gene 1728); experiment: LTEA_HepaRG_NQO1: Life Technologies and Expression Analysis (LTEA) Assay for NAD(P)H dehydrogenase [quinone] 1 (NQO1) using HepaRG (AID 2283526)
Outline: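 HepaRG, 48 h post-plating → serum-free induction medium → test chemical 48 h (duplicate, 100 uM top, half-log x8, 0.5% DMSO) → RNA isolation → qRT-PCR, ACTB/GAPDH/POLR2A normalization; bidirectional curve fit vs DMSO baseline.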

Measured: AC50

Nuclear factor NF-kappa-B p105 subunit (Homo sapiens), sequence (P19838 whole entry, looked up): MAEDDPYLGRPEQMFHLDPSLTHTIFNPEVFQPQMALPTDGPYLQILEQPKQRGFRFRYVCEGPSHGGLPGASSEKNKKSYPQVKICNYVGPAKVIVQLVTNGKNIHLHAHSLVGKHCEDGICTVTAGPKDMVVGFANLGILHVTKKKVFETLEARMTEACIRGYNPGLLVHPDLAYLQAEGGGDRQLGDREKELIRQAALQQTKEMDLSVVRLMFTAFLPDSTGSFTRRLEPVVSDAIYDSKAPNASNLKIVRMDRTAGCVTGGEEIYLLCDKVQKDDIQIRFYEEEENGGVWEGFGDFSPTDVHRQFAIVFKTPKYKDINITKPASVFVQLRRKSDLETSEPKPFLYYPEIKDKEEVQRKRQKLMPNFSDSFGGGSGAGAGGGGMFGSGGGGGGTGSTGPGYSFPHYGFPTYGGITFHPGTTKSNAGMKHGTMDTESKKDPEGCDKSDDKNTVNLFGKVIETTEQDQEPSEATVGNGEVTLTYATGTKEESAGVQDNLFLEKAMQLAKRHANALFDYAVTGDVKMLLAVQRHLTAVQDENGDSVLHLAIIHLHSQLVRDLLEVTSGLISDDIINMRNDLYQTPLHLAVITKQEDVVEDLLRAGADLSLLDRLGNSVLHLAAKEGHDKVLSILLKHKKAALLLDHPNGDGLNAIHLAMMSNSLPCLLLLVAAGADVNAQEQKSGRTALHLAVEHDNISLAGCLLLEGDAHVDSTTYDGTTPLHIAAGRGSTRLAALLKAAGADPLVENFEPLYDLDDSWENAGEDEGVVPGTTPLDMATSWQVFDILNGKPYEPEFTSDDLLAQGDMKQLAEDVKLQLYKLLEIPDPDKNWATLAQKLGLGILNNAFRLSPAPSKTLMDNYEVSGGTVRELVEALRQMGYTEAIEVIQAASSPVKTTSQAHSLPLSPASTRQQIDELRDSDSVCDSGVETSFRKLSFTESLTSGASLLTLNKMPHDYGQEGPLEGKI

C1CCC(SSC2CCCCC2)CC1
inactive: all assays above

CN[C@H]1CC[C@@H](c2ccc(Cl)c(Cl)c2)c2ccc(S(N)(=O)=O)cc21
inactive: MYC, MYC (gene 4609) | [3] | [6] | [9]
active: [1] 66.4 µM | [2] 84.1 µM | [4] 81.4 µM | [5] 84.5 µM | [7] 22.4 µM | [8] 83 µM

CCCCC(CC)COC(=O)CC(C(=O)OCC(CC)CCCC)S(=O)(=O)O (stereo unspecified)
inactive: [1] | [2] | [4] | [8]
active: MYC, MYC (gene 4609) 85 µM | [3] 89 µM | [5] 80.9 µM | [6] 80.9 µM | [7] 50 µM

CC(C)c1ccc(C(=O)N=C(N)N)cc1S(C)(=O)=O
active: [1] 67.9 µM | MYC, MYC (gene 4609) 0.343 µM | [2] 1.4 µM | [4] 0.291 µM | [5] 0.532 µM | [6] 0.277 µM | [7] 0.35 µM | [8] 0.362 µM | [9] 0.959 µM
inactive: [3]

O=c1c(O)c(-c2ccc(O)c(O)c2)oc2cc(O)cc(O)c12
not listed: [9]
inactive: all other assays above

Cc1ccc(N(C)C)cc1
inactive: all assays above

Cc1cccc([N+](=O)[O-])c1C
inactive: all assays above

O=C(N[C@@H](Cc1ccccc1)[C@@H](O)C(=O)N1C[C@@H](O)[C@@H](O)C1)c1cc2cc(Cl)ccc2[nH]1
active: [3] 50 µM
inactive: all other assays above

COc1ccc(C)cc1N
inactive: all assays above

Oc1ccc2ccccc2c1N=Nc1ccccc1
active: MYC, MYC (gene 4609) 6.08 µM | [3] 19 µM | [7] 10.5 µM | [8] 4.28 µM
not listed: [9]
inactive: all other assays above

Cc1ccc(C(C)C)c(O)c1
not listed: [9]
inactive: all other assays above

Nc1nc(N)c2nc(CNc3ccc(C(=O)N[C@@H](CCC(=O)O)C(=O)O)cc3)cnc2n1
active: [8] 0.0967 µM
inactive: all other assays above

CCNc1cccc(C)c1
not listed: [9]
inactive: all other assays above

C[Si]1(C)O[Si](C)(C)O[Si](C)(C)O[Si](C)(C)O1
not listed: [9]
inactive: all other assays above

CC1(C)CC(N=C=O)CC(C)(CN=C=O)C1 (stereo unspecified)
inactive: all assays above

CCCCN(CCCC)CCCC
not listed: [9]
inactive: all other assays above

CCCCCCCCCCCCCCCCCC(=O)O
not listed: [8]
inactive: all other assays above

CCOC(=O)C(C)(C)Oc1ccc(Cl)cc1
active: [8] 24.6 µM
inactive: all other assays above

Cc1ccc(C)c(O)c1C
not listed: [9]
inactive: all other assays above

Cc1cccc(C)c1O
inactive: all assays above
